In the library only some 4% were active in any assay of this set; here they are far more common.
LMP1 NFkB inh – EBV LMP1-driven NF-kappaB luciferase reporter inhibitors, primary screen, cell-based, luminescence, single point | 350,000 tested, 0.69% active | inhibition, % at 12.5 µM | LMP1-induced NF-kappaB luciferase reporter cells | AID 504558, 2011; in the data active means inhibition above about 41%; inconclusive means no clear call, values can overlap the other calls
MITF TRPM1 HTS – activators of MITF-driven TRPM1 promoter reporter, primary screen, cell-based, SK-MEL-5, luciferase, single point; AID 588334, 2011; 300,000 tested, 0.75% active; activation, % at 12.5 µM; SK-MEL-5 TRPM1-promoter luciferase, 24 h; % of positive control, neutral wells = 0;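 active means mean activation of at least 80% with every replicate also reaching 80%; inconclusive means mean reaches 80% but some replicate falls short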
Statin myotox sup – suppressors of statin myotoxicity in C2C12 myotubes, primary screen, cell-based, single point, plate reader | AID 602340, 2012 | C2C12 myotubes + simvastatin, ATP luminescence, 48 h; scaled: DMSO 0, geranylgeraniol control 100 | 330,000 tested, 0.78% active | rescue of ATP level, % at 7.49 µM;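 active means mean ATP rescue above about 67%, or every replicate alone reaching that limit, limit read from the data, passing the limit was not always enough; inconclusive means no clear call, values can overlap the other calls; inactive means mean under the limit and some replicate under it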;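 further: myotubes were challenged with 10 µM simvastatin during compound exposure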
TRPM1 prom inh – inhibitors of MITF-dependent TRPM1 promoter reporter, primary screen, cell-based, SK-MEL-5, single point, luciferase; inhibition, % at 12.5 µM; 330,000 tested, 0.83% active; SK-MEL-5 TRPM1 promoter luciferase, 24 h;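 active means mean inhibition across replicates of 60% or more, whatever share of single replicates reaches that level; inconclusive means some that reach 60%, reason not given; inactive means mean inhibition across replicates below 60%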
Wnt act – Wnt/beta-catenin pathway activators, primary screen, cell-based, plate reader, single point; Wnt/beta-catenin reporter cell assay, activator; activation, % at 9.35 µM; 300,000 tested, 1.2% active; AID 743398, 2014; in the data active means activation above about 30%, passing the limit was not always enough; inconclusive means no clear call, values can overlap the other calls
esBAF inh – Bmi1 luciferase reporter increase in mESCs, primary screen, esBAF inhibitor project, mouse ES cells, Bmi1 luciferase knock-in, single point; 24 h; 100% = twice the neutral-well signal; 350,000 tested, 2% active; reporter increase, % at 12.5 µM; in the data active means activation above about 40%; inconclusive means no clear call, values can overlap the other calls;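 further: a rise in the Bmi1 reporter signal indicates esBAF inhibition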
Numbers stand for hits; . = inactive; ? = inconclusive; / = not tested or not shown.

SMILES	LMP1 NFkB inh	MITF TRPM1 HTS	Statin myotox sup	TRPM1 prom inh	Wnt act	esBAF inh
Cc1ccc(C)c(Nc2nc(-c3cccnc3)cs2)c1	.	.	.	.	.	.
Cc1oc(-c2ccc(Cl)cc2)[n+]([O-])c1C	.	.	76	.	.	.
FC(F)(F)c1cc(CCN2CCNC[C@@H]2Cc2ccccc2)cc(C(F)(F)F)c1	.	.	.	81	.	.
O=C(Nc1nc2ccc(C(=O)N3CCCCC3)cc2s1)C1CCCCC1	.	.	/	.	.	/
CC1(C)OC2OC(C(=O)N/N=C/c3ccccc3F)C3OC(C)(C)OC3C2O1 (configuration not stated)	.	.	103.5	.	.	.
CCc1ccc(C(=O)Nc2cc3c(cc2Cl)OCCCO3)cc1	.	109	.	.	/	69
Cc1cc2nc(-c3ccccc3O)[nH]c2cc1C	.	.	.	.	.	.
S=C(Nc1cccc2ccccc12)Nc1cccc2ccccc12	.	.	.	.	.	.
COc1ccc2nc(SCc3ccccc3C)nc(C)c2c1	.	.	/	.	?	/
Brc1ccc(N/N=C(/N=Nc2nn[nH]n2)c2ccccc2)cc1	58	.	/	67	.	/
COc1ccc(NC(=O)c2cc(CC(C)C)on2)cc1OC	.	/	.	/	.	50
CNC(=O)c1ccc(-c2ccc(F)cc2)s1	.	.	69.4	.	/	.
CCOC(=O)c1ccc2c(c1)NCc1cccc(OC)c1O2	.	.	.	.	.	58
COc1ccc(-c2cc(C(=O)Nc3ccc(O)cc3)c3ccccc3n2)cc1OC	.	.	.	.	.	.
CCN(CC(=O)Nc1c(F)cccc1F)C(=O)/C=C/c1c(C)nn(-c2ccc(F)cc2)c1C	.	.	.	.	.	/
S=C(Nc1cccc2ccccc12)NC1CCCCC1	.	.	.	.	.	57.4
O=C(N/N=C/c1ccc(Br)s1)c1ccco1	.	?	/	.	42.7	/
CCc1ccc(-c2cc(C(=O)Nn3cnnc3)c3ccccc3n2)cc1	76.8	.	/	65.6	.	/
COc1ccc(OCCSc2ncccn2)cc1	.	.	.	.	/	?
N#CC(=C1Nc2ccccc2N1)S(=O)(=O)c1ccccc1	.	.	108	.	.	.
C[C@H](CO)N1C[C@H](C)[C@@H](CN(C)C(=O)Nc2ccc(C(F)(F)F)cc2)OCCCC[C@H](C)Oc2ccc(NC(=O)c3ccccc3)cc2C1=O	/	/	.	/	/	.
C/C=C/c1cnc2c(c1)C(=O)N([C@H](C)CO)C[C@H](C)[C@H](CN(C)C(=O)Nc1ccc(F)cc1)O2	/	/	.	/	/	.
CC1CCCN(c2nc3ccsc3c(=O)s2)C1 (configuration not stated)	.	.	/	.	53	/
O=C(O)c1cccc(N/N=C/c2ccc(F)c(F)c2)c1	.	.	.	.	.	.
COc1ccc(NC(=O)C#Cc2ccccc2)cc1	.	/	.	.	.	?
SMILES	LMP1 NFkB inh	MITF TRPM1 HTS	Statin myotox sup	TRPM1 prom inh	Wnt act	esBAF inh
Cc1ccc(OCCNC(=O)CCNC(=O)c2ccc(Cl)cc2)cc1	.	.	.	.	.	.
O=C(c1cc2ccccc2oc1=O)N(Cc1ccc(F)cc1)C1CCS(=O)(=O)C1 (configuration not stated)	.	/	.	.	.	?
O=C(NC1CCCCC1)c1cccc2c1C(=O)c1ccc(N3CCCC3)cc1S2(=O)=O	.	.	.	.	.	.
CN=Cc1cc(-c2ccccc2)sc1O	.	.	.	.	.	64.4
O=c1c(C/C=C/c2ccccc2)c(O)nc2n1CCCS2	.	.	.	.	.	.
Cc1cc(C)c2c(CN3CCC(C)CC3)cc(=O)oc2c1	.	.	.	.	.	.
O=[N+]([O-])c1cccc2[nH]ncc12	.	.	/	.	.	/
c1ccc(CCNc2ccccn2)nc1	.	.	/	.	.	/
COc1ccccc1-c1cc(C(F)(F)F)nc(S(=O)(=O)CCCC(=O)Nc2cc(C)on2)n1	.	.	.	95.8	/	.
COc1cc(C(=O)N2CCN(S(=O)(=O)c3ccc(Cl)cc3)CC2)ccc1OCC(=O)N1CCOCC1	.	.	.	.	.	.
O=C(NCC1OCCc2ccccc21)c1ccc(NC(=O)c2ccc(Cl)cc2)cc1 (configuration not stated)	.	.	/	69.2	.	/
Cc1ccc(/C=C2/C(=O)ON=C2c2ccccc2)o1	.	/	/	71.5	.	/
Nc1c(C(=O)N/N=C/c2ccccc2)cnn1-c1ccccc1	.	.	.	.	.	48.5
Cc1ccc(S(=O)(=O)Nc2ccc3c(c2)CC(=O)N([C@@H](C)CO)C[C@@H](C)[C@@H](CN(C)S(=O)(=O)c2c(C)noc2C)O3)cc1	/	/	.	/	/	.
O=c1[nH]cnc2ccc([N+](=O)[O-])cc12	.	.	/	.	.	/
CCOC(=O)C1=NN(C(=O)Nc2ccc(OC)cc2)C2C(=O)N(c3cccc(C(F)(F)F)c3)C(=O)C12 (configuration not stated)	.	.	101.7	.	/	.
O=C(N/N=C/C(Br)=C/c1ccccc1)c1ccccc1F	.	.	.	.	.	51
Cc1[nH]c2ccccc2c1C(=O)/C=C/c1ccccc1	.	.	.	.	.	84.2
CCC(=O)NC(c1cccc([N+](=O)[O-])c1)c1c(OC(C)=O)ccc2ccccc12 (configuration not stated)	.	.	.	.	/	.
Cc1cc(C)n2nc(C)c(-c3ccc(Cl)cc3)c2n1	.	.	.	.	.	.
COc1ccc(NC(=O)COc2ncnc3ccccc23)cc1S(=O)(=O)N1CCOCC1	.	.	/	.	.	/
CCCc1ccc2oc(C(=O)N(C)Cc3nccs3)c(C)c2c1	.	.	.	.	.	52.2
COc1ccc(S(=O)(=O)Nc2cccc3c2O[C@H](CN(C)S(=O)(=O)c2ccc(Cl)cc2)[C@H](C)CN([C@@H](C)CO)C3=O)cc1	/	/	91	/	/	.
Cc1ccc(S(=O)(=O)NNC2=NCCCCC2)cc1	.	.	92.2	.	.	.
CC(C)(C)c1ccc(-c2cn(-c3ccc(Br)cc3)c3[n+]2CCCS3)cc1	.	.	/	90	.	/
Cc1ccc(NC(=O)c2cc(-c3cccs3)on2)cc1C	.	99	.	.	39	52
COc1ccc(-c2c(C)n([O-])c3c([n+]2=O)CCCC3)cc1	.	/	.	.	/	.
